About 2,000 (36%) of roughly 5,500 compounds were called active. Another 18% or so got no clear call; they are omitted. No stated cut-off is given here; in the data, active means normalized growth mostly below about 0.91 (no sharp cut-off); inconclusive means no clear call, values can overlap the other calls; inactive means mostly above about 0.92. The list shows a part of the results.
Assay: chemical genetic growth profiling, strain panel (AID 1159580);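 further: tested at 20 µM; growth read once vehicle control cultures reached saturation at 30 °C; 1 = growth at the plate median or of vehicle wells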
Details: growth OD
[1] = S. cerevisiae deletion strains, locus YDR150W, strain NUM1, stronger effect = lower value
[2] = S. cerevisiae deletion strains, locus YMR263W, strain SAP30, stronger effect = lower value
[3] = S. cerevisiae deletion strains, locus YPL055C, strain LGE1, stronger effect = lower value
[4] = S. cerevisiae deletion strains, locus YPL241C, strain CIN2, stronger effect = lower value
[5] = S. cerevisiae deletion strains, locus YDL101C, strain DUN1, stronger effect = lower value
[6] = S. cerevisiae deletion strains, locus YHR030C, strain SLT2, stronger effect = lower value

Measured: normalized growth

OCc1cc(C(O)CNCCCCCCOCCCCc2ccccc2)ccc1O (stereo unspecified)
inactive: S. cerevisiae deletion strains, locus YAL040C, strain CLN3, stronger effect = lower value 1.07 | S. cerevisiae deletion strains, locus YCL061C, strain MRC1 (second series), stronger effect = lower value 1.01 | [1] 1.01 | S. cerevisiae deletion strains, locus YDR363W, strain ESC2, stronger effect = lower value 0.995 | S. cerevisiae deletion strains, locus YER002W, strain NOP16, stronger effect = lower value 1.02 | [2] 1.01 | S. cerevisiae deletion strains, locus YMR307W, strain GAS1, stronger effect = lower value 0.992 | S. cerevisiae deletion strains, locus YNL175C, strain NOP13, stronger effect = lower value 1.01 | S. cerevisiae deletion strains, locus YNL197C, strain WHI3, stronger effect = lower value 1.01 | S. cerevisiae deletion strains, locus YNL224C, strain SQS1, stronger effect = lower value 1.01 | S. cerevisiae deletion strains, locus YOR083W, strain WHI5 (second series), stronger effect = lower value 1.01 | [3] 0.983 | [4] 0.997

N/C(Cn1ccc(C(F)(F)F)n1)=N/OS(=O)(=O)c1cccc(Cl)c1Cl
inactive: S. cerevisiae deletion strains, locus YAR019C, strain CDC15, stronger effect = lower value 0.979 | S. cerevisiae deletion strains, locus YBL105C, strain PKC1, stronger effect = lower value 0.989 | S. cerevisiae deletion strains, locus YBR135W, strain CKS1, stronger effect = lower value 0.977 | S. cerevisiae deletion strains, locus YBR136W, strain MEC1, stronger effect = lower value 0.985 | S. cerevisiae deletion strains, locus YBR160W, strain CDC28, stronger effect = lower value 0.972 | S. cerevisiae deletion strains, locus YDL017W, strain CDC7, stronger effect = lower value 0.994 | S. cerevisiae deletion strains, locus YDL028C, strain MPS1, stronger effect = lower value 0.985 | [5] 0.989 | S. cerevisiae deletion strains, locus YDL108W, strain KIN28, stronger effect = lower value 0.98 | S. cerevisiae deletion strains, locus YDL132W, strain cdc53, stronger effect = lower value 0.983 | S. cerevisiae deletion strains, locus YDL214C, strain PRR2, stronger effect = lower value 1.01 | S. cerevisiae deletion strains, locus YDR052C, strain DBF4, stronger effect = lower value 0.986 | S. cerevisiae deletion strains, locus YDR054C, strain cdc34, stronger effect = lower value 0.975 | S. cerevisiae deletion strains, locus YDR226W, strain ADK1, stronger effect = lower value 0.987 | S. cerevisiae deletion strains, locus YDR477W, strain SNF1, stronger effect = lower value 0.993 | S. cerevisiae deletion strains, locus YER123W, strain YCK3, stronger effect = lower value 0.989 | S. cerevisiae deletion strains, locus YER133W, strain GLC7, stronger effect = lower value 0.995 | S. cerevisiae deletion strains, locus YFL009W, strain cdc4, stronger effect = lower value 0.988 | S. cerevisiae deletion strains, locus YFL029C, strain CAK1, stronger effect = lower value 0.979 | S. cerevisiae deletion strains, locus YFR003C, strain YPI1, stronger effect = lower value 0.985 | S. cerevisiae deletion strains, locus YFR019W, strain FAB1, stronger effect = lower value 1 | S. cerevisiae deletion strains, locus YFR028C, strain CDC14, stronger effect = lower value 0.98 | S. cerevisiae deletion strains, locus YGR040W, strain KSS1, stronger effect = lower value 0.983 | S. cerevisiae deletion strains, locus YGR052W, strain FMP48, stronger effect = lower value 1.09 | S. cerevisiae deletion strains, locus YGR092W, strain DBF2, stronger effect = lower value 0.974 | [6] 1.07 | S. cerevisiae deletion strains, locus YHR079C, strain IRE1, stronger effect = lower value 1.05 | S. cerevisiae deletion strains, locus YHR082C, strain KSP1, stronger effect = lower value 1.11 | S. cerevisiae deletion strains, locus YHR205W, strain SCH9, stronger effect = lower value 1.02 | S. cerevisiae deletion strains, locus YIL147C, strain SLN1, stronger effect = lower value 0.987 | S. cerevisiae deletion strains, locus YJL095W, strain BCK1, stronger effect = lower value 1.08 | S. cerevisiae deletion strains, locus YJL128C, strain PBS2, stronger effect = lower value 0.988 | S. cerevisiae deletion strains, locus YJL157C, strain FAR1, stronger effect = lower value 1 | S. cerevisiae deletion strains, locus YJR016C, strain ILV3, stronger effect = lower value 0.989 | S. cerevisiae deletion strains, locus YJR066W, strain TOR1 (second series), stronger effect = lower value 0.982 | S. cerevisiae deletion strains, locus YJR066W, strain TOR1, stronger effect = lower value 1.12 | S. cerevisiae deletion strains, locus YKL048C, strain ELM1, stronger effect = lower value 0.984 | S. cerevisiae deletion strains, locus YKL067W, strain YNK1, stronger effect = lower value 0.994 | S. cerevisiae deletion strains, locus YKL101W, strain HSL1, stronger effect = lower value 1.01 | S. cerevisiae deletion strains, locus YKL193C, strain SDS22, stronger effect = lower value 0.983 | S. cerevisiae deletion strains, locus YKL203C, strain TOR2, stronger effect = lower value 1.06 | S. cerevisiae deletion strains, locus YLR113W, strain HOG1, stronger effect = lower value 1.04 | S. cerevisiae deletion strains, locus YLR133W, strain CKI1, stronger effect = lower value 1.01 | S. cerevisiae deletion strains, locus YLR403W, strain SFP1, stronger effect = lower value 0.992 | S. cerevisiae deletion strains, locus YML070W, strain DAK1, stronger effect = lower value 1 | S. cerevisiae deletion strains, locus YMR001C, strain CDC5, stronger effect = lower value 0.983 | S. cerevisiae deletion strains, locus YMR205C, strain PFK2 (second series), stronger effect = lower value 1 | S. cerevisiae deletion strains, locus YMR277W, strain FCP1, stronger effect = lower value 0.991 | S. cerevisiae deletion strains, locus YNL006W, strain LST8, stronger effect = lower value 0.99 | S. cerevisiae deletion strains, locus YNL020C, strain ARK1, stronger effect = lower value 1.01 | S. cerevisiae deletion strains, locus YNL161W, strain CBK1, stronger effect = lower value 0.981 | S. cerevisiae deletion strains, locus YNL183C, strain NPR1, stronger effect = lower value 1.06 | S. cerevisiae deletion strains, locus YNL207W, strain RIO2, stronger effect = lower value 0.977 | S. cerevisiae deletion strains, locus YNL222W, strain SSU72, stronger effect = lower value 0.977 | S. cerevisiae deletion strains, locus YNL307C, strain MCK1 (second series), stronger effect = lower value 0.997 | S. cerevisiae deletion strains, locus YOL078W, strain AVO1, stronger effect = lower value 0.986 | S. cerevisiae deletion strains, locus YOL136C, strain PFK27, stronger effect = lower value 1.02 | S. cerevisiae deletion strains, locus YOR061W, strain CKA2, stronger effect = lower value 1.01 | S. cerevisiae deletion strains, locus YOR119C, strain RIO1, stronger effect = lower value 1.04 | S. cerevisiae deletion strains, locus YOR231W, strain MKK1, stronger effect = lower value 1.01 | S. cerevisiae deletion strains, locus YOR329C, strain SCD5, stronger effect = lower value 0.992 | S. cerevisiae deletion strains, locus YPL031C, strain PHO85, stronger effect = lower value 0.998 | S. cerevisiae deletion strains, locus YPL153C, strain RAD53, stronger effect = lower value 0.987 | S. cerevisiae deletion strains, locus YPL204W, strain HRR25, stronger effect = lower value 0.989 | S. cerevisiae deletion strains, locus YPL209C, strain IPL1, stronger effect = lower value 0.978 | S. cerevisiae deletion strains, locus YPL256C, strain CLN2, stronger effect = lower value 1.03 | S. cerevisiae deletion strains, locus YPR025C, strain CCL1, stronger effect = lower value 0.978 | S. cerevisiae deletion strains, locus YPR106W, strain ISR1, stronger effect = lower value 0.992 | S. cerevisiae deletion strains, locus YPR111W, strain DBF20, stronger effect = lower value 0.976 | S. cerevisiae deletion strains, strain NNK1, stronger effect = lower value 0.998 | S. cerevisiae deletion strains, strain TSCII, stronger effect = lower value 0.986

Cc1cc(=O)n2[nH]cnc2n1
inactive: S. cerevisiae deletion strains, locus YAL013W, strain DEP1, stronger effect = lower value 1.05 | S. cerevisiae deletion strains, locus YBR229C, strain ROT2, stronger effect = lower value 1.01 | [5] 1.06 | S. cerevisiae deletion strains, locus YDL134C, strain PPH21, stronger effect = lower value 0.964 | [1] 1.05 | S. cerevisiae deletion strains, locus YEL061C, strain CIN8, stronger effect = lower value 1 | S. cerevisiae deletion strains, locus YGR078C, strain PAC10, stronger effect = lower value 1.05 | [6] 1.14 | S. cerevisiae deletion strains, locus YHR087W, strain rtc3, stronger effect = lower value 0.99 | S. cerevisiae deletion strains, locus YJR043C, strain POL32, stronger effect = lower value 1.08 | S. cerevisiae deletion strains, locus YJR075W, strain HOC1, stronger effect = lower value 1.02 | S. cerevisiae deletion strains, locus YKL190W, strain CNB1, stronger effect = lower value 0.997 | S. cerevisiae deletion strains, locus YLR039C, strain RIC1, stronger effect = lower value 0.977 | S. cerevisiae deletion strains, locus YLR058C, strain SHM2 (second series), stronger effect = lower value 0.996 | S. cerevisiae deletion strains, locus YLR085C, strain ARP6, stronger effect = lower value 1.01 | S. cerevisiae deletion strains, locus YLR262C, strain YPT6, stronger effect = lower value 0.964 | S. cerevisiae deletion strains, locus YML094W, strain GIM5, stronger effect = lower value 0.985 | S. cerevisiae deletion strains, locus YMR219W, strain ESC1, stronger effect = lower value 0.99 | [2] 1.02 | S. cerevisiae deletion strains, locus YNL153C, strain GIM3, stronger effect = lower value 1.03 | S. cerevisiae deletion strains, locus YNL298W, strain CLA4 (second series), stronger effect = lower value 1.01 | S. cerevisiae deletion strains, locus YNL322C, strain KRE1, stronger effect = lower value 1 | S. cerevisiae deletion strains, locus YNR030W, strain Alg12, stronger effect = lower value 1.02 | [3] 0.997 | [4] 1.01 | S. cerevisiae deletion strains, locus YPR135W, strain CTF4, stronger effect = lower value 1.09 | S. cerevisiae strains, strain wild type, stronger effect = lower value 1.01

— PubChem BioAssay AID1159580 (chemical genetic matrix, 2015)
